# The source holds several records for some structures; these can differ, active in one and inactive in another. The source made the active and inactive calls. The calls were made as follows: active = hit-call score of the fitted dose curve at least 0.9, where 1 is the maximum; inactive = score below 0.9.
# How the values were obtained:
# [1] = ATG_ISRE_CIS: Attagene CIS-FACTORIAL HepG2 Assay for human Interferon Regulatory Factor 1 (IRF1) binding to an Interferon-Stimulated Response Element (ISRE) (AID 2282948); conditions: HepG2 ISRE cis-reporter (Attagene), mRNA transcription readout; actives raise or lower the signal
# Summary of the method: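 Transiently transfected HepG2 cells carrying cis-element reporter units, dosed 24 hours. Reporter mRNA quantified by RT-PCR, fluorescent primer extension, HpaI digestion and capillary electrophoresis. Bidirectional fitting relative to DMSO.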
# [2] = ATG_M_32_CIS: Attagene CIS-FACTORIAL HepG2 Assay for M32 Transcription Factor (Internal Marker) (AID 2282949); conditions: HepG2 Attagene cis-factorial M32 reporter, mRNA; actives raise or lower the signal;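 also: background control marker of the multiplexed CIS panel rather than a real target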
# Summary of the method: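 Fluorescent capillary electrophoresis peaks of HpaI-digested, FAM-labelled RT-PCR reporter products give the signal. Source: transiently transfected human liver HepG2 cells, 24 h after chemical dosing; bidirectional fitting against DMSO.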
# [3] = target: Hypoxia-inducible factor 1-alpha (Homo sapiens) (UniProt Q16665); experiment: ATG_HIF1a_CIS: Attagene CIS-FACTORIAL HepG2 Assay for human Hypoxia Inducible Factor 1 (HIF1A) (AID 2282951); conditions: HepG2 Attagene cis-factorial HIF1a reporter transcription; actives raise or lower the signal
# Hypoxia-inducible factor 1-alpha (Homo sapiens), sequence (Q16665 whole entry, looked up): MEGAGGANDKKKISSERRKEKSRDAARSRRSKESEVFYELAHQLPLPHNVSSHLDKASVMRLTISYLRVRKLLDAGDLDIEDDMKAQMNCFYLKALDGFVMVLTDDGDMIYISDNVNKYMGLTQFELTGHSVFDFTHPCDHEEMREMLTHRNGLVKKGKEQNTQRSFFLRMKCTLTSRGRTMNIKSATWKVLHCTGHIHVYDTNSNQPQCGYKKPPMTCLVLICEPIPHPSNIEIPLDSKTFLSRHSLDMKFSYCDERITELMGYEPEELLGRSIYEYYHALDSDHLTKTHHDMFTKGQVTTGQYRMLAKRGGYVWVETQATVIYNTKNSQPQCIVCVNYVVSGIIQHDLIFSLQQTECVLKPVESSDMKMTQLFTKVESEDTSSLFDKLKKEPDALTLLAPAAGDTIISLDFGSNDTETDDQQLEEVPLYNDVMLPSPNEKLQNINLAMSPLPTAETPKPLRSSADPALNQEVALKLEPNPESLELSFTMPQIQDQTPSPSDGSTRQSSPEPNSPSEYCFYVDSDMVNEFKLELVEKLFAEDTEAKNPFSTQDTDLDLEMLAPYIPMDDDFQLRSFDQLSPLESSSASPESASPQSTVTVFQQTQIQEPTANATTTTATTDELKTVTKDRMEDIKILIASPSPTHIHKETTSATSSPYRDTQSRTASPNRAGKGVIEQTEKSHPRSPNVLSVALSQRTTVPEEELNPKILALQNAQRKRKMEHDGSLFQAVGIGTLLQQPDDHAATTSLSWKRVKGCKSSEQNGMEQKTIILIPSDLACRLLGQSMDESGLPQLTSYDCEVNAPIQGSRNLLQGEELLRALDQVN
# Summary of the method: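 Measures endogenous transcription-factor activity through cis-regulated reporter mRNA in HepG2. Cells dosed 24 h; transcripts quantified by RT-PCR with 6-FAM-labelled products separated by capillary electrophoresis; DMSO serves as negative control.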
# [4] = target: Hepatocyte nuclear factor 6 (Homo sapiens) (UniProt Q9UBC0); experiment: ATG_HNF6_CIS: Attagene CIS-FACTORIAL HepG2 Assay for human Hepatocyte Nuclear Factor 6 (HNF6) (AID 2282952); conditions: HepG2 Attagene cis-factorial HNF6 reporter transcription; actives raise or lower the signal
# Hepatocyte nuclear factor 6 (Homo sapiens), sequence (Q9UBC0 whole entry, looked up): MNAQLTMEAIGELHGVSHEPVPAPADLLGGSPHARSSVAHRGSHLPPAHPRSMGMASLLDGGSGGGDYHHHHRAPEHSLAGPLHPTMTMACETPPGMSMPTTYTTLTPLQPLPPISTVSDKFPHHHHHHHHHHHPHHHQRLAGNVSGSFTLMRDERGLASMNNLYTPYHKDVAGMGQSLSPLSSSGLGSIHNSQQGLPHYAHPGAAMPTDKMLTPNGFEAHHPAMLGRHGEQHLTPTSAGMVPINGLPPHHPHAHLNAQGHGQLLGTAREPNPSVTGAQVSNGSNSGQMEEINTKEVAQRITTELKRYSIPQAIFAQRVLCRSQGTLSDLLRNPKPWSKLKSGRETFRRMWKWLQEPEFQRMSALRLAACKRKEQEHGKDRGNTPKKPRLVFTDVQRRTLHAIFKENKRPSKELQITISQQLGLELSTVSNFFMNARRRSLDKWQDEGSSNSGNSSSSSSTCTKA
# Summary of the method: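 Transiently transfected HepG2 cells expressing cis-regulated reporter transcription units were exposed to chemical for 24 h in a 24-well format. Reporter transcript abundance was determined by fluorescence capillary electrophoresis.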
# [5] = ATG_MRE_CIS: Attagene CIS-FACTORIAL HepG2 Assay for human Metal Responsive Element (MRE) (AID 2282954); conditions: HepG2 MRE cis-reporter transcription, Attagene multiplex; actives raise or lower the signal
# Summary of the method: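 Step one: transfect HepG2 with cis-regulated reporter units. Step two: dose 24 h. Step three: isolate RNA, RT-PCR, 6-FAM label, HpaI digest, capillary electrophoresis. Fit bidirectionally to DMSO.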
# [6] = target: Paired box protein Pax-6 (Homo sapiens) (UniProt P26367); experiment: ATG_Pax6_CIS: Attagene CIS-FACTORIAL HepG2 Assay for human Paired Box 6 (PAX6) (AID 2282956); conditions: HepG2 CIS-FACTORIAL PAX6 reporter transcription, RNA readout; actives raise or lower the signal
# Paired box protein Pax-6 (Homo sapiens), sequence (P26367 whole entry, looked up): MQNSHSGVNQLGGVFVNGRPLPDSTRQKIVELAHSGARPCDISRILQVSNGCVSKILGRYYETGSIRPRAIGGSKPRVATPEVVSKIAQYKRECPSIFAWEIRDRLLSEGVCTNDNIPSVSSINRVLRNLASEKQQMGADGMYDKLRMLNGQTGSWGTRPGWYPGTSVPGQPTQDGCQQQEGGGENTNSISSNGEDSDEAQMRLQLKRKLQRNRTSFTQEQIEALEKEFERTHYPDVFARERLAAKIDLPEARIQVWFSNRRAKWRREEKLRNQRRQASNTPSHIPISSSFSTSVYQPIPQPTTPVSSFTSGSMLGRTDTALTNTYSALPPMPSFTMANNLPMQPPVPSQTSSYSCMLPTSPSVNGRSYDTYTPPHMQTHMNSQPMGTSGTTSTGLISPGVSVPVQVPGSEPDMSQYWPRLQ
# Summary of the method: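 HepG2 cells transiently transfected with cis-promoter-driven multiplexed reporter units sensing endogenous transcription factor activity; 24 h chemical exposure. Reporter mRNA quantified by RT-PCR, 6-FAM labelling, HpaI digestion and capillary electrophoresis; bidirectional fit versus DMSO baseline.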
# [7] = ATG_PXRE_CIS: Attagene CIS-FACTORIAL HepG2 Assay for human Pregnane X Receptor Element (PXRE) (AID 2282957); conditions: HepG2 Attagene CIS-FACTORIAL PXRE reporter, mRNA; actives raise or lower the signal
# Summary of the method: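 Cis-element reporter mRNA in human hepatoma HepG2 cells is measured 24 h post-dosing by RT-PCR, primer-extension labeling and capillary electrophoresis; gain or loss of signal is fitted relative to DMSO.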
# [8] = ATG_RORE_CIS: Attagene CIS-FACTORIAL HepG2 Assay for human RAR-related Orphan Receptor Element (RORE) (AID 2282959); conditions: HepG2 Attagene cis-factorial RORE reporter, mRNA; actives raise or lower the signal
# Summary of the method: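 Cells were HepG2 carrying transfected cis-regulated reporter constructs, dosed for 24 hours. Total RNA was reverse-transcribed and reporter cDNA amplified, fluorescently labeled and sized by capillary electrophoresis. Activity was fitted bidirectionally relative to DMSO.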
# [9] = target: Transcription factor Sp1 (Homo sapiens) (UniProt P08047); experiment: ATG_Sp1_CIS: Attagene CIS-FACTORIAL HepG2 Assay for human Specificity Protein 1 (Sp1) (AID 2282961); conditions: HepG2 Sp1 cis-reporter transcription, actives raise or lower the signal
# Transcription factor Sp1 (Homo sapiens), sequence (P08047 whole entry, looked up): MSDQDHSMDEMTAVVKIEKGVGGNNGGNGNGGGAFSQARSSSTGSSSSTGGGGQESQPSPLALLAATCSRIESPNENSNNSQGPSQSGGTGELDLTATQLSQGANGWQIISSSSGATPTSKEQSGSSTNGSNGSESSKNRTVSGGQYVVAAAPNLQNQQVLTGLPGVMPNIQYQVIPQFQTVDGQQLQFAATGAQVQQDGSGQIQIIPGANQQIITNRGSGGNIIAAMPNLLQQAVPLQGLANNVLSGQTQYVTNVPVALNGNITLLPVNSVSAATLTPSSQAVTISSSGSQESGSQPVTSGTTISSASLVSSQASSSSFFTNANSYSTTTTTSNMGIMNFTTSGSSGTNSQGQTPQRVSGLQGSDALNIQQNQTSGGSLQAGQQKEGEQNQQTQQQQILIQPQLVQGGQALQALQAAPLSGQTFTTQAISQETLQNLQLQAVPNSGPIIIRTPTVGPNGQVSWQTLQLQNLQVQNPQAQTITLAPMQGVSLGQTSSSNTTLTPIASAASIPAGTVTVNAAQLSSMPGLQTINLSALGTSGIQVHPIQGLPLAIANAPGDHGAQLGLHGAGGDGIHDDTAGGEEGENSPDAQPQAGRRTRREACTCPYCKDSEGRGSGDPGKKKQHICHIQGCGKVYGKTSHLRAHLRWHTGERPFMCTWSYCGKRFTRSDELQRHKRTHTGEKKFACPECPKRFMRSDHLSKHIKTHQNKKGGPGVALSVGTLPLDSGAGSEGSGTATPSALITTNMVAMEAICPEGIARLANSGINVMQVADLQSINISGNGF
# Summary of the method: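 Endogenous Sp1 activity was gauged in human liver HepG2 cells bearing transfected reporter units under a cis-regulating promoter. After 24 h dosing, reporter mRNA was quantified by RT-PCR with capillary electrophoresis, and activity fitted bidirectionally versus DMSO.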
# [10] = ATG_SREBP_CIS: Attagene CIS-FACTORIAL HepG2 Assay for human Sterol Regulatory Element Binding (SREBP) (AID 2282962); conditions: HepG2 Attagene cis-factorial SREBP reporter, mRNA; actives raise or lower the signal
# Summary of the method: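 HepG2 cells transiently transfected with multiplexed cis-promoter reporter units sensing endogenous transcription factors; reporter mRNA measured 24 h after dosing by RT-PCR, 6-FAM labeling, HpaI digestion and capillary electrophoresis. Bidirectional fit versus DMSO.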
# [11] = target: Signal transducer and activator of transcription 3 (Homo sapiens) (UniProt P40763); experiment: ATG_STAT3_CIS: Attagene CIS-FACTORIAL HepG2 Assay for human Signal Transducer and Activator of Transcription 3 (STAT3) (AID 2282963); conditions: HepG2, Attagene cis-factorial STAT3 reporter transcription; actives raise or lower the signal
# Signal transducer and activator of transcription 3 (Homo sapiens), sequence (P40763 whole entry, looked up): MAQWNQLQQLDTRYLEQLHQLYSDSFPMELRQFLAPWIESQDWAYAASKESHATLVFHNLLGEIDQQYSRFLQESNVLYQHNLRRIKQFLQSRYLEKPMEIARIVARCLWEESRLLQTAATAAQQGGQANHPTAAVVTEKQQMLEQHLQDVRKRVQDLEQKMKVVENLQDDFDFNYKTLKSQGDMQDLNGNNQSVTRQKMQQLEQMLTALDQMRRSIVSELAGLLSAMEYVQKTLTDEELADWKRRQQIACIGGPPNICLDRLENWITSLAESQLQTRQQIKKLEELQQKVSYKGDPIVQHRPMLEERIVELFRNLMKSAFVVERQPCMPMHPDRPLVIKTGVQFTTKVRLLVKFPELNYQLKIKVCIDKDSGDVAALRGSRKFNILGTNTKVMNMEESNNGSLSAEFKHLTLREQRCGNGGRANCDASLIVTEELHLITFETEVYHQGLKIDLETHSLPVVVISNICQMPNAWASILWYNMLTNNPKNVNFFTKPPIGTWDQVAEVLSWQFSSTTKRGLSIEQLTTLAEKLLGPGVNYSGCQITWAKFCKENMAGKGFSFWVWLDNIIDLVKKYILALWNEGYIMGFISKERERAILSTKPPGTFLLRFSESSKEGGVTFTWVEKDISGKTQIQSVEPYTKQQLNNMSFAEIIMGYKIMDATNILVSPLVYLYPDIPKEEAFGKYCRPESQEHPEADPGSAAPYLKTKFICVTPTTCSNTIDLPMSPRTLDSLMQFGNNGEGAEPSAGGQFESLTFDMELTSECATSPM
# Summary of the method: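 Transcript-level reporter assay. HepG2 transient MRTU transfection, 24 h exposure, fluorescence detection after RT-PCR and CE; DMSO baseline.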
# [12] = ATG_TA_CIS: Attagene CIS-FACTORIAL HepG2 Assay for human TA Basal Promoter (AID 2282964); conditions: HepG2 Attagene CIS-factorial TA basal promoter reporter; actives raise or lower the signal
# Summary of the method: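 Steps: transfect HepG2 with MRTUs; dose 24 h; isolate RNA, DNase-treat, reverse-transcribe; PCR and FAM-label reporter cDNA; digest with HpaI 2h at 37 C; run capillary electrophoresis. Activity fitted both directions against DMSO.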
# [13] = ATG_TCF_b_cat_CIS: Attagene CIS-FACTORIAL HepG2 Assay for human T-Cell-Factor with beta-catenin (TCF/b-cat) (AID 2282965); conditions: HepG2 TCF/beta-catenin cis-reporter transcription, actives raise or lower the signal
# Summary of the method: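 Using capillary electrophoresis as the read-out, labelled reporter cDNA fragments from transiently transfected HepG2 were sized and quantified. Exposure lasted 24 hours; activity in either direction was referenced to DMSO.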
# [14] = ATG_TAL_CIS: Attagene CIS-FACTORIAL HepG2 Assay for human TAL Basal Promoter (AID 2282966); conditions: HepG2 Attagene cis-factorial TAL promoter reporter; actives raise or lower the signal;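 also: background control endpoint measuring basal TAL promoter reporter mRNA not a specific factor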
# Summary of the method: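 In this cell-based multiplex, HepG2 liver cells bearing cis-promoter reporter constructs are dosed for 24 hours. Total RNA is reverse-transcribed and amplified, labelled fragments are sized by capillary electrophoresis, and signal changes are fitted bidirectionally versus DMSO.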
# [15] = ATG_GRE_CIS: Attagene CIS-FACTORIAL HepG2 Assay for human Glucocorticoid Response Elements (GRE) (AID 2282947); conditions: HepG2 GRE cis-reporter, Attagene multiplex mRNA; actives raise or lower the signal
# Summary of the method: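 Following 24 h chemical exposure of transiently transfected HepG2 cells, total RNA was reverse-transcribed and reporter cDNA amplified, fluorescently labelled and sized by capillary electrophoresis. Signal gain or loss was fitted relative to DMSO vehicle.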
# [16] = target: Heat shock factor protein 1 (Homo sapiens) (UniProt Q00613); experiment: ATG_HSE_CIS: Attagene CIS-FACTORIAL HepG2 Assay for human Heat Shock Transcription Factor 1 (HSE) (AID 2282953); conditions: HepG2 HSE cis-reporter, Attagene RNA transcription; actives raise or lower the signal
# Heat shock factor protein 1 (Homo sapiens), sequence (Q00613 whole entry, looked up, the tested form may be a part): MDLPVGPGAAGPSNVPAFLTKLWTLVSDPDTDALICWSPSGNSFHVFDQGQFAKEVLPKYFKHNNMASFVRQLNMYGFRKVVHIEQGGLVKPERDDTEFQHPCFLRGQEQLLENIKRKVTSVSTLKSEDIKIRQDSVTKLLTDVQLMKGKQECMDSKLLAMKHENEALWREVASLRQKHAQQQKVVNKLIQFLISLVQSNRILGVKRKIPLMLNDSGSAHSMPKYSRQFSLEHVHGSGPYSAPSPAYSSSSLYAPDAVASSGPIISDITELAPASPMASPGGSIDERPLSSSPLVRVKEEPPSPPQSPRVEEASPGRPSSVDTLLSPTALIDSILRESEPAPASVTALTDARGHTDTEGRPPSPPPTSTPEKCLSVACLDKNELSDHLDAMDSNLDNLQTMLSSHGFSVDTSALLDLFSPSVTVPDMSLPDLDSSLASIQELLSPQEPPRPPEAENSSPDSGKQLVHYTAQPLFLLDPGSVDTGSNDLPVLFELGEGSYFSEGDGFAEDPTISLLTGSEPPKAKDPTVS
# Summary of the method: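 Cells were transfected with cis-element-driven reporter constructs, dosed for 24 h, then total RNA was reverse-transcribed and reporter cDNA amplified, FAM-labelled and digested with HpaI. Fragments were resolved by capillary electrophoresis; gain or loss was fitted against DMSO.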
# [17] = ATG_PPRE_CIS: Attagene CIS-FACTORIAL HepG2 Assay for human Peroxisome Proliferator-activated Response Element (PPRE) (AID 2282958); conditions: HepG2 PPRE cis-element reporter, Attagene transcription factor profiling; actives raise or lower the signal
# Summary of the method: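 Cells are first transfected transiently with the multiplexed reporter library, then dosed for 24 h. Total RNA is reverse-transcribed, amplified, fluorescently end-labeled and HpaI-cut before capillary electrophoresis; activity is fitted bidirectionally against DMSO controls.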
# [18] = ATG_Sox_CIS: Attagene CIS-FACTORIAL HepG2 Assay for human SRY-box transcription factor (SOX) (AID 2282960); conditions: HepG2 Attagene cis-factorial SOX reporter, mRNA; actives raise or lower the signal
# Summary of the method: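 Transient MRTU transfection of HepG2; 24 h compound incubation; TriZol RNA, oligo(dT) RT, PCR, 6-FAM primer extension, HpaI cut, CE. Bidirectional fit, DMSO = baseline.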
# [19] = ATG_PBREM_CIS: Attagene CIS-FACTORIAL HepG2 Assay for human Phenobarbital-responsive Enhancer Module (PBREM) (AID 2282955); conditions: HepG2 PBREM cis-reporter, Attagene multiplexed transcription; actives raise or lower the signal
# Summary of the method: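 Fluorescence of labelled reporter cDNA fragments, resolved by capillary electrophoresis, gives mRNA induction in transfected HepG2 cells treated for 24 h; DMSO serves as negative control and baseline.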
# [20] = ATG_M_06_CIS: Attagene CIS-FACTORIAL HepG2 Assay for M06 Transcription Factor (Internal Marker) (AID 2282950); conditions: HepG2 Attagene CIS-FACTORIAL M06 internal marker reporter; actives raise or lower the signal
# Summary of the method: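 Steps: transfect HepG2 with multiplexed cis-element reporter constructs; dose chemical 24 h; extract RNA with DNase treatment; reverse-transcribe, PCR-amplify, 6-FAM label, HpaI digest; separate fragments by capillary electrophoresis. Activity fitted both directions versus DMSO.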
compound,measurement,setting,value
O=C(O)CF,outcome,[1],inactive
same,outcome,[2],inactive
same,outcome,[3],inactive
same,outcome,[4],inactive
same,outcome,[5],inactive
same,outcome,[6],inactive
same,AC50,[7],100 µM (active)
same,outcome,[7],inactive
same,outcome,[8],inactive
same,outcome,[9],inactive
same,outcome,[10],inactive
same,outcome,[11],inactive
same,outcome,[12],inactive
same,outcome,[13],inactive
same,outcome,[14],inactive
CCOC(=O)c1ccccc1N,outcome,[15],inactive
same,outcome,[1],inactive
same,outcome,[2],inactive
same,outcome,[3],inactive
same,outcome,[4],inactive
same,outcome,[16],inactive
same,outcome,[5],inactive
same,outcome,[6],inactive
same,AC50,[7],39.6 µM (active)
same,outcome,[17],inactive
same,outcome,[8],inactive
same,outcome,[18],inactive
same,outcome,[9],inactive
same,outcome,[10],inactive
same,outcome,[11],inactive
same,outcome,[12],inactive
same,outcome,[13],inactive
same,outcome,[14],inactive
O=[N+]([O-])c1cc(Cl)ccc1Cl,outcome,[15],inactive
same,outcome,[1],inactive
same,outcome,[2],inactive
same,outcome,[3],inactive
same,outcome,[4],inactive
same,outcome,[16],inactive
same,outcome,[5],inactive
same,outcome,[19],inactive
same,outcome,[6],inactive
same,outcome,[17],inactive
same,outcome,[8],inactive
same,outcome,[18],inactive
same,outcome,[9],inactive
same,outcome,[10],inactive
same,outcome,[11],inactive
same,outcome,[12],inactive
same,outcome,[13],inactive
same,outcome,[14],inactive
c1ccc2c(c1)Nc1ccccc1S2,outcome,[1],inactive
same,outcome,[2],inactive
same,outcome,[20],inactive
same,outcome,[3],inactive
same,outcome,[4],inactive
same,outcome,[16],inactive
same,outcome,[5],inactive
same,outcome,[19],inactive
same,outcome,[6],inactive
same,outcome,[17],inactive
same,outcome,[8],inactive
same,outcome,[18],inactive
same,outcome,[9],inactive
same,outcome,[10],inactive
same,outcome,[12],inactive
same,outcome,[13],inactive
same,outcome,[14],inactive
CCC1(c2ccccc2)C(=O)N=C(O)NC1=O (stereo not drawn),outcome,[1],inactive
same,outcome,[2],inactive
same,outcome,[20],inactive
same,outcome,[3],inactive
same,outcome,[4],inactive
same,outcome,[16],inactive
same,outcome,[5],inactive
same,outcome,[19],inactive
same,outcome,[6],inactive
same,outcome,[17],inactive
same,outcome,[8],inactive
same,outcome,[9],inactive
same,outcome,[10],inactive
same,outcome,[11],inactive
same,outcome,[12],inactive
same,outcome,[13],inactive
same,outcome,[14],inactive
Cc1ccc([N+](=O)[O-])cc1C,outcome,[1],inactive
same,outcome,[2],inactive
same,outcome,[20],inactive
same,outcome,[3],inactive
same,outcome,[4],inactive
same,outcome,[16],inactive
same,outcome,[5],inactive
same,outcome,[19],inactive
same,outcome,[6],inactive
same,outcome,[7],inactive
same,outcome,[17],inactive
same,outcome,[8],inactive
same,outcome,[9],inactive
same,outcome,[10],inactive
same,outcome,[12],inactive
same,outcome,[13],inactive
same,outcome,[14],inactive
CC(C)(C)N(NC(=O)c1ccc(Cl)cc1)C(=O)c1ccccc1,outcome,[15],inactive
same,outcome,[1],inactive
same,outcome,[2],inactive
same,outcome,[3],inactive
same,outcome,[4],inactive
same,outcome,[16],inactive
same,outcome,[5],inactive
same,outcome,[19],inactive
same,outcome,[6],inactive
same,outcome,[17],inactive
same,outcome,[8],inactive
same,outcome,[9],inactive
same,outcome,[10],inactive
same,outcome,[11],inactive
same,outcome,[12],inactive
same,outcome,[13],inactive
same,outcome,[14],inactive
CC(C)(C)c1ccccc1OP(=O)(Oc1ccccc1)Oc1ccccc1,outcome,[15],inactive
same,AC50,[1],50.2 µM (active)
same,outcome,[2],inactive
same,outcome,[3],inactive
same,outcome,[4],inactive
same,outcome,[16],inactive
same,outcome,[5],inactive
same,outcome,[19],inactive
same,outcome,[6],inactive
same,AC50,[7],0.576 µM (active)
same,outcome,[17],inactive
same,outcome,[8],inactive
same,outcome,[9],inactive
same,AC50,[10],11.8 µM (active)
same,outcome,[11],inactive
same,outcome,[12],inactive
same,outcome,[13],inactive
same,outcome,[14],inactive
Cc1c([N+](=O)[O-])cc2c(c1[N+](=O)[O-])C(C)(C)CC2(C)C,outcome,[15],inactive
same,outcome,[1],inactive
same,outcome,[2],inactive
same,outcome,[3],inactive
same,outcome,[4],inactive
same,outcome,[16],inactive
same,outcome,[5],inactive
same,outcome,[6],inactive
same,outcome,[17],inactive
same,outcome,[8],inactive
same,outcome,[18],inactive
same,outcome,[9],inactive
same,AC50,[10],7.71 µM (active)
same,outcome,[12],inactive
same,outcome,[13],inactive
same,outcome,[14],inactive

# — PubChem BioAssay (EPA / NIEHS)
